From PubChem BioAssay (NCATS)
Records with an inconclusive call do not appear. Where a call stands in place of a potency, no number is given. Calls of active or inactive are those of the source. Unless noted, calls follow the shape of the dose curve; as a rule, active = well fitted curve in the direction sought with a large enough effect; inconclusive = small, poorly fitted or top-dose-only effect, or another doubt; inactive = no such curve, though single readings can be large; an effect the other way counts as inactive or inconclusive.

Key:
[1] = Validation of Assay for Modulators of Lamin A Splicing (AID 1459; active = well fitted curve in the direction sought with a large enough effect in the signal ratio; the % refers to the signal ratio;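 also: cells exposed to compound for two days before reading; ratio rise marks activators and ratio drop marks inhibitors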)
In short: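 Splicing correction read as GFP (500-530 nm) over DsRed2 (575-640 nm) object intensity after 48 h compound exposure of reporter HeLa S3 clones (600 cells/well, 2% FBS medium); ancitabine and cycloheximide titrations, 0.5% DMSO as vehicle.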

[2] = qHTS Assay for Lipid Storage Modulators (AID 1519; calls by dose curve); conditions: Drosophila S3 cells, BODIPY lipid droplet/cell ratio, laser cytometry, cells loaded with oleic acid
In short: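 Cells seeded at 5,000 per well were treated with compounds over a concentration series and loaded with oleic acid (400 uM, as added). Lipid droplet fluorescence (488 nm excitation, 500-530 nm channel) was read by laser-scanning cytometry and normalized to 20 uM Triacsin C.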

[3] = biological target: DNA repair nuclease/redox regulator APEX1 (Homo sapiens) (UniProt P27695); test: qHTS Validation Assay for Inhibitors of the Human Apurinic/apyrimidinic Endonuclease 1 (APE1) (AID 1705;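 also: TAMRA fluorescence gain over two minutes as APE1 cuts a quenched THF abasic duplex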)
In short: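 Activity read as rising fluorescence (598 nm emission, 525 nm excitation) from incision of a TAMRA/BHQ-2 duplex carrying a THF abasic site (50 nM). Compound and enzyme sat 15 min at RT before substrate start; signal change between first and third 60-s reads.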

[4] = Counterscreen for APE1 Inhibitors: Fluorescent Dye Displacement Validation Assay (AID 1707)
In short: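 Reaction mixture of 250 nM Thiazole Orange and 50 nM double-stranded abasic-site DNA was dispensed, compounds were pin-transferred, and fluorescence was read at endpoint (480 nm ex, 540 nm em). Reduced fluorescence indicated dye displacement by DNA binding.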

[5] = biological target: Endonuclease 4 (Escherichia coli (strain K12)) (UniProt P0A6C1); test: Counterscreen for APE1 Inhibitors: qHTS Validation Assay for Inhibitors of Endonuclease IV (AID 1708)
In short: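 Incision of a double-stranded 50 nM TAMRA/BHQ-2 abasic substrate was followed kinetically (525/598 nm, reads every 60 s) after 15 min enzyme–compound preincubation with 2 nM EndoIV in pH 7.5 Tris buffer with MgCl2, DTT and Tween-20; concentration-response format.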

[6] = qHTS for differential inhibitors of proliferation of Plasmodium falciparum line GB4 (AID 1816); conditions: Potency: Plasmodium falciparum GB4 proliferation inhibition;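 also: parasite growth measured after 72 h incubation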
[7] = qHTS for differential inhibitors of proliferation of Plasmodium falciparum line 3D7 (AID 1876);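 also: parasite growth measured after three days of culture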
[8] = qHTS for differential inhibitors of proliferation of Plasmodium falciparum line D10 (AID 1877);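 also: parasites grown with compound for 72 h before DNA staining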
[9] = qHTS for differential inhibitors of proliferation of Plasmodium falciparum line Dd2 (AID 1882); conditions: Potency: Plasmodium falciparum Dd2 proliferation inhibition; also: nearly all actives have a fitted effect of over 65% in size
In short: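 SYBR Green DNA fluorescence (ex 485, em 535 nm) after overnight lysis quantifies parasite growth; compound exposure lasted 72 h at 37 C on infected red cells at 2.5% hematocrit, 0.3% parasitemia (final). Artemisinin 0.29 uM and vehicle wells define normalization.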

[10] = qHTS for differential inhibitors of proliferation of Plasmodium falciparum line HB3 (AID 1886); conditions: Potency: Plasmodium falciparum HB3 proliferation inhibition;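 also: parasites grown with compound for 72 h before SYBR Green readout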
[11] = qHTS Assay for Modulators of Human Peripheral Myelin Protein 22 (PMP22) Expression/Activity (AID 1967; active = well fitted curve in the direction sought with a large enough effect in the signal ratio; the % refers to the signal ratio)
In short: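 Readout is the corrected green/red luminescence ratio after 24 h compound exposure, normalised to untreated cells (0%). Engineered MSC80 mouse Schwann cells express green luciferase from the mouse Pmp22 promoter and red luciferase from EF-alpha as internal control.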

[12] = biological target: Ferritin light chain (Equus caballus) (UniProt P02791); test: qHTS Validation Assay for Identification of Novel General Anesthetics (AID 2323)
In short: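 Competitive displacement of the profluorescent anesthetic 1-AMA (50% saturated, PBS) from 10 uM apoferritin, 10 min, room temperature. Activity is normalized 380/535 nm fluorescence; concentration-response fitted with a four-parameter Hill equation.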

[13] = biological target: ATP-dependent DNA helicase Q1 (Homo sapiens) (UniProt P46063); test: qHTS Validation Assay for Inhibitors of RecQ-Like Dna Helicase 1 (RECQ1) (AID 2353)
In short: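 RECQ1T1 50 nM; forked duplex (20 bp + 30-nt ss tails) 200 nM, ATP 2 mM final; pH 8.0, 2 mM MgCl2, 2.5 ug/ml poly(dI-dC); 15 min compound preincubation; discontinuous kinetic read over 2 h at RT.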

[14] = biological target: RecQ-like DNA helicase BLM (Homo sapiens) (UniProt P54132); test: qHTS Validation Assay for Inhibitors of Bloom's syndrome helicase (BLM) (AID 2364)
In short: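 Forked 20-bp duplex substrate (200 nM, TAMRA/BHQ-2) plus 2 mM ATP added after 15 min compound preincubation with 50 nM enzyme, pH 8.0, poly(dI-dC) 2.5 ug/ml. Strand separation followed by fluorescence (525/598 nm) over 2 h, normalized to enzyme-free and DMSO controls.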

[15] = Cytometric Cell-Based qHTS for Inhibitors of the mTORC1 Signaling Pathway in MEF (Tsc2-/-, p53-/-) Cells (AID 2660);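 also: percent of cells above a phospho-rpS6 to PI ratio cutoff in each well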
In short: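 Tsc2-/-, p53-/- MEFs (empty vector) exposed to compound 24 h at 37 C, fixed, stained with Alexa-488 anti-phospho-rpS6 Ser235/236 and propidium iodide. Acumen laser scanning; phospho-S6/PI ratio thresholded against 7.5 nM rapamycin, reported as % positive cells.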

[16] = High Content Imaging Cell-Based qHTS for Inhibitors of the mTORC1 Signaling Pathway in MEF (Tsc2-/-, p53-/-) Cells (AID 2666); conditions: at 38.3 µM (top of the series);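 also: percent of cells scored positive for phospho-rpS6 Ser235/236 immunostaining by imaging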
In short: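 Tsc2-/-, p53-/- MEFs (empty-vector stable) grown in DMEM + 10% FBS were exposed to compounds for 24 hrs at 37 degree Celsius, fixed, and stained with Alexa-488 anti-phospho-rpS6 Ser235/236 plus Hoechst. Imaging gave the percentage of positive cells per well.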

[17] = High Content Imaging Cell-Based qHTS for Inhibitors of the mTORC1 Signaling Pathway in MEF Cells (AID 2667);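 also: Tsc2-/- p53-/- MEFs stably re-expressing wild-type Tsc2 exposed 24 h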
In short: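 Tsc2-/-, p53-/- MEFs stably re-expressing WT Tsc2, grown in DMEM + 10% FBS, were treated with compounds for 24 hrs at 37 degree Celsius, fixed, and stained with Alexa-488 phospho-rpS6 Ser235/236 antibody plus Hoechst; results given as % positive cells.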

[18] = Cytometry Cell-Based qHTS for Inhibitors of the mTORC1 Signaling Pathway in MEF cells (AID 2668);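 also: Tsc2-/- p53-/- mouse embryonic fibroblasts stably re-expressing wild-type Tsc2; percent cells positive for phospho-rpS6 Ser235/236 relative to propidium iodide stain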
In short: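 Phospho-rpS6 (Ser235/236) immunofluorescence over PI signal, scored as % positive cells using thresholds from 7.5 nM rapamycin and DMSO wells, after 24 h compound exposure of WT-Tsc2-rescued Tsc2-/-, p53-/- MEFs. PI cell count recorded for viability.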

[19] = Validation screen for small molecules that induce DNA re-replication in MCF 10A normal breast cells (AID 463097); also: nearly all actives have a fitted effect of over 60% in size
In short: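 Read-out is Hoechst total nuclear intensity by fluorescence scanning imager, flagging increased high-DNA-content nuclei. Compounds were incubated with MCF 10A cells for 48 hr (37 C, 5% CO2) before 40 min staining.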

[20] = biological target: Ubiquitin carboxyl-terminal hydrolase 2 (Homo sapiens) (UniProt O75604); test: qHTS Validation Assay for Inhibitors of Ubiquitin-specific Protease USP2a Using CHOP2 as the Reporter (AID 463106)
In short: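 Readout was coupled fluorescence (Ex 485/Em 531 nm), read 60 min after adding 25 nM final Ub-CHOP2 and 25 nM reporter substrate. Beforehand, 10 nM final USP2 core had 30 min at RT with compound in pH 8.0 buffer. Curves were fitted after normalization to NEM and flagged for artifacts using time-zero reads.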

[21] = biological target: Tumor susceptibility gene 101 protein (Homo sapiens) (UniProt Q99816); test: qHTS Validation Assay for Iinhibitors of HIV-1 Budding by Blocking the Interaction of PTAP/TSG101 (AID 485342; calls by dose curve)
In short: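 Fluorescence polarization of 50 nM FITC-PTAP peptide bound to 10 uM Tsg101 binding domain was read after 20 min room-temperature incubation with compounds, in 10 mM HEPES pH 7.5, 0.15 M NaCl, 0.01% Tween 20.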

[22] = qHTS Validation Assay to Find Inhibitors of Chronic Active B-Cell Receptor Signaling (AID 485345; active = well fitted curve in the direction sought with a large enough effect in the main read-out, with a control signal flat, not every such curve was filed as active)
In short: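 Read-out: ratio of filter-corrected green (IkappaBalpha fusion) to red (native) luciferase signal in doxycycline-induced TMD8 cells after 4 h at 37C. Titration spanned 46 uM–3 nM; Data were normalised to basal cells and 10 uM MG-132 wells.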

[23] = biological target: Beta-2 adrenergic receptor (Homo sapiens) (UniProt P07550); test: qHTS validation assay of beta-arrestin-biased ligands of beta2-adrenergic receptor (AID 485366)
In short: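 qHTS, Tango cells, 1500 cells/well, DMEM + 1% FBS. Cpd 18 hr at 37 degrees C. Luciferin/ATP/CoA detection mix, 15 min RT, luminescence read. %Activity from corrected signal; CRC fit, curve class.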

[24] = biological target: Thioredoxin reductase 1, cytoplasmic (Rattus norvegicus) (UniProt O89049); test: qHTS Assay for Substrates of Mammalian Selenoprotein Thioredoxin Reductase 1 (TrxR1) (AID 488772);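 also: a drop in NADPH fluorescence below the no-compound background marks a TrxR1 substrate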
In short: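 In this dual-purpose format, potential substrates are identified from the first fluorescence read after selenite addition, not from the 8-minute delta. Rat enzyme is preincubated with NADPH and then with compound at ~22 deg C.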

[25] = biological target: Thioredoxin reductase 1, cytoplasmic (Rattus norvegicus) (UniProt O89049); test: qHTS Assay for Inhibitors of Mammalian Selenoprotein Thioredoxin Reductase 1 (TrxR1) (AID 488773); conditions: Potency: inhibition;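 also: drop in NADPH fluorescence over an 8 min run after selenite addition; nearly all actives have a fitted effect of over 40% in size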
In short: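 Inhibition is scored from the loss of NADPH fluorescence between first and last reads of an 8-min kinetic run. Selenite (400 uM) was the substrate, added after 15 min compound preincubation at room temperature.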

[26] = biological target: M-phase phosphoprotein 8 (Homo sapiens) (UniProt Q99549); test: qHTS Validation Assay for Inhibitors for MPP8 Chromodomain Interactions with Methylated Histone Tails (AID 488949);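 also: AlphaScreen signal from MPP8 chromodomain bound to biotinylated H3K9me3 peptide; top concentration of the series differs between compounds; nearly all actives have a fitted effect of over 55% in size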
In short: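 AlphaScreen proximity signal from streptavidin donor and Ni-chelate acceptor beads (10 ug/mL each) reported binding of MPP8 to trimethyl-K9 H3(1-18) peptide, both at 50 nM. The complex formed 30 min before a 30 min compound exposure at room temperature, in PBS pH 7.4.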

[27] = biological target: Chromobox protein homolog 1 (Homo sapiens) (UniProt P83916); test: qHTS Validation Assay for Inhibitors of HP1-beta Chromodomain Interactions with Methylated Histone Tails (AID 488953);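 also: loss of AlphaScreen luminescence from HP1-beta binding biotinylated H3K9me3 peptide; nearly all actives have a fitted effect of over 50% in size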
In short: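 AlphaScreen proximity signal from streptavidin donor and nickel chelate acceptor beads (final 10 ug/mL) after 30 min dark incubation. Compounds had 30 min at room temperature with preformed complex of 50 nM HP1-beta and 50 nM b-H3(1-18)K9me3 in PBS pH 7.4 with 0.01% Tween-20.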

[28] = biological target: Methanococcus maripaludis chaperonin (MmCpn) (UniProt Q6LX38); test: High-Throughput Screening for Modulators of Cytosolic Chaperonin Activity: MmCpn Primary Screen (AID 488978);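 also: 50 nM MmCpn enzyme hydrolysing 30 µM ATP at 37 °C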
In short: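 ATPase activity of 50 nM MmCpn was assayed with 30 uM ATP, 10 minutes at 37C, after a 5 min compound preincubation at room temperature. ADP production was read as HTRF emission at 590 and 665 nm.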

[29] = biological target: Transient receptor potential cation channel subfamily V member 1 (Homo sapiens) (UniProt Q8NER1); test: HTS Assay for Compounds that Act as Enhancers of the Vanilloid Receptor 1 (AID 488979)
In short: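 Calcium influx kinetics via Fluo-8 (480/520 nm) in TRPV1-expressing cells, 2000/well cultured overnight at 35.5C. Compound-alone read 3 min (agonist phase), followed by EC20 capsaicin challenge for 2 min (enhancer phase).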

[30] = biological target: Thyrotropin receptor (Homo sapiens) (UniProt P16473); test: qHTS Assay for Antagonists of the Thyroid Stimulating Hormone Receptor (AID 488980)
In short: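 Inhibition of cAMP raised by EC80 TSH (4 nM final) was read by HTRF, with lysate cAMP competing against cAMP-d2 for cryptate antibody after 30 min at room temperature. The cells were transfected HEK293 held in phosphodiesterase inhibitor RO 20-1724 at 70 uM.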

[31] = biological target: D(1A) dopamine receptor (Homo sapiens) (UniProt P21728); test: HTS Assay for Allosteric Agonists of the Human D1 Dopamine Receptor: Primary Screen for Agonists (AID 488981)
In short: (§1)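 Calcium flux in an inducible, force-coupled HEK293 Trex D1 line (overnight at 30 C): agonist mode is the 180 s kinetic read after compound; potentiator mode is the following 180 s read after dopamine at EC20.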

[32] = biological target: D(1A) dopamine receptor (Homo sapiens) (UniProt P21728); test: HTS Assay for Allosteric Agonists of the Human D1 Dopamine Receptor: Primary Screen for Potentiators (AID 488982)
In short: as §1

[33] = biological target: D(1A) dopamine receptor (Homo sapiens) (UniProt P21728); test: HTS Assay for Allosteric Agonists of the Human D1 Dopamine Receptor: Primary Screen for Antagonists (AID 488983);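 also: calcium flux response to an EC80 dopamine challenge measured with no-wash dye; nearly all actives have a fitted effect of over 65% in size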
In short: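 Calcium-flux read-out in inducible HEK293 T-REx cells expressing D1, dye-loaded 30–90 min at room temperature. Kinetic reads: 180 s after compound (agonist phase), then 180 s after an EC80 dopamine challenge.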

[34] = Validation screen for small molecules that induce genotoxicity in human embryonic kidney (HEK293T) cells expressing luciferase-tagged ELG1 (AID 493106); also: potency is read from the fitted curve at half-maximal effect
In short: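 ELG1-luciferase reporter readout (ONE-Glo, 30 min, room temperature) after 16 hr compound treatment at 37 °C of HEK293T cells at 2,000 per well. Rising luminescence flags genotoxic stress.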

[35] = biological target: Thyrotropin-releasing hormone receptor (Homo sapiens) (UniProt P34981); test: qHTS for Small Molecule Agonists and Allosteric Enhancers of Human TRH Receptor: Validation Screen for Agonists (AID 493127;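 active = calcium activation more than 3 SD above the typical response in the agonist read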;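 also: intracellular calcium rise by fluo-8 fluorescence before TRH EC20 addition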); conditions: TRH receptor agonist cell assay; at 2 µM; stronger effect = higher value
In short: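 Compound-evoked intracellular calcium release in fluo-8-loaded TRHR cells, read kinetically on FDSS (Ex 480/Em 530, 1 s/cycle) after 23 nL pintool transfer. Agonist phase preceded 10 nM TRH EC20 addition.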

Chain of D(1A) dopamine receptor (Homo sapiens) (P21728 whole entry, looked up): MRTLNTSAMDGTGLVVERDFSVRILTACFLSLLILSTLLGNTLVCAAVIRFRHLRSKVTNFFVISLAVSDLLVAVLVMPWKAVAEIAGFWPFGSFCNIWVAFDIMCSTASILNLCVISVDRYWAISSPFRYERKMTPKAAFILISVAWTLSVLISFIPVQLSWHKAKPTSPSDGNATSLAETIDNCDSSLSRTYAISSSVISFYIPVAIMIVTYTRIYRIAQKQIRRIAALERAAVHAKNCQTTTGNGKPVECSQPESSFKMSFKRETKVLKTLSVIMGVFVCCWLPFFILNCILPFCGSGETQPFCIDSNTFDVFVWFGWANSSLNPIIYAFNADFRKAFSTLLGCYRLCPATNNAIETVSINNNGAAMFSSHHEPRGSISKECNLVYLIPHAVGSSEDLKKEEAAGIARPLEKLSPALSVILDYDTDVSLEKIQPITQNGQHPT
Chain of M-phase phosphoprotein 8 (Homo sapiens) (Q99549 whole entry, looked up): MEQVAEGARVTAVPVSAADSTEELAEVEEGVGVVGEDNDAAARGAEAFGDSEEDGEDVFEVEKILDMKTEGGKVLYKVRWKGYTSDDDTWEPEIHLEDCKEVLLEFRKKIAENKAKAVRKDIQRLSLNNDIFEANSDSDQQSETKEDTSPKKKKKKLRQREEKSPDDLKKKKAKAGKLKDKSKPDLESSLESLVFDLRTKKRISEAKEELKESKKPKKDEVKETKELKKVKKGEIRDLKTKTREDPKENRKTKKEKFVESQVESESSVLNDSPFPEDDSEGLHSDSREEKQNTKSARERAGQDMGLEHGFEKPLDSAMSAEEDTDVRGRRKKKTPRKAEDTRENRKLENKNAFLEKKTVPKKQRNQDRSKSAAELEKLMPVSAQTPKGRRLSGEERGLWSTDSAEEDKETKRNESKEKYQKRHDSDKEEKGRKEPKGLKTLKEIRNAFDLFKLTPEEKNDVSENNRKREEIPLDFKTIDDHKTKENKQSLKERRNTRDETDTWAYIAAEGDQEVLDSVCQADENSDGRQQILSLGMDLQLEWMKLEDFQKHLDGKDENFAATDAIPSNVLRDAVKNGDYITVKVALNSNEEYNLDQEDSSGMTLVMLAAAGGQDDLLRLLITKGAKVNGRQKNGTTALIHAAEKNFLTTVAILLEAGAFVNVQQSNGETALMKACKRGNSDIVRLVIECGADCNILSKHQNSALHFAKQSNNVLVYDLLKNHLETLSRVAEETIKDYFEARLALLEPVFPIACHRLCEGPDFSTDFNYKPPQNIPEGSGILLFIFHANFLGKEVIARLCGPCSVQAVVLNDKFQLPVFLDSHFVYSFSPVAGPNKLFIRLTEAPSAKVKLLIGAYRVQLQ
Chain of Thioredoxin reductase 1, cytoplasmic (Rattus norvegicus) (O89049 whole entry, looked up): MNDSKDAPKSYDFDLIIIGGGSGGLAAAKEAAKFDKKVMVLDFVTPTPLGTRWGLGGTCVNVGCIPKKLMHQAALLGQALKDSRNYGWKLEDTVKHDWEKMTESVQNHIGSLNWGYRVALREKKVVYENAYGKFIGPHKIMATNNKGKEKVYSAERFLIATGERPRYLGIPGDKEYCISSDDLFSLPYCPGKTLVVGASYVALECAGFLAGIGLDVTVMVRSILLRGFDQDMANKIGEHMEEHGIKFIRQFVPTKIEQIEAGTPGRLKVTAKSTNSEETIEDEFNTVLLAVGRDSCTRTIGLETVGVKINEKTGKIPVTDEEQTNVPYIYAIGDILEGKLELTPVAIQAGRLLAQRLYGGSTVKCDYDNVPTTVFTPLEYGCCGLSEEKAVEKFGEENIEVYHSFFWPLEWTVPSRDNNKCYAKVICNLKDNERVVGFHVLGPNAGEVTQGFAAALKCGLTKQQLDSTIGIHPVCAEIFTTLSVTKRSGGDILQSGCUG
Chain of Thyrotropin receptor (Homo sapiens) (P16473 whole entry, looked up): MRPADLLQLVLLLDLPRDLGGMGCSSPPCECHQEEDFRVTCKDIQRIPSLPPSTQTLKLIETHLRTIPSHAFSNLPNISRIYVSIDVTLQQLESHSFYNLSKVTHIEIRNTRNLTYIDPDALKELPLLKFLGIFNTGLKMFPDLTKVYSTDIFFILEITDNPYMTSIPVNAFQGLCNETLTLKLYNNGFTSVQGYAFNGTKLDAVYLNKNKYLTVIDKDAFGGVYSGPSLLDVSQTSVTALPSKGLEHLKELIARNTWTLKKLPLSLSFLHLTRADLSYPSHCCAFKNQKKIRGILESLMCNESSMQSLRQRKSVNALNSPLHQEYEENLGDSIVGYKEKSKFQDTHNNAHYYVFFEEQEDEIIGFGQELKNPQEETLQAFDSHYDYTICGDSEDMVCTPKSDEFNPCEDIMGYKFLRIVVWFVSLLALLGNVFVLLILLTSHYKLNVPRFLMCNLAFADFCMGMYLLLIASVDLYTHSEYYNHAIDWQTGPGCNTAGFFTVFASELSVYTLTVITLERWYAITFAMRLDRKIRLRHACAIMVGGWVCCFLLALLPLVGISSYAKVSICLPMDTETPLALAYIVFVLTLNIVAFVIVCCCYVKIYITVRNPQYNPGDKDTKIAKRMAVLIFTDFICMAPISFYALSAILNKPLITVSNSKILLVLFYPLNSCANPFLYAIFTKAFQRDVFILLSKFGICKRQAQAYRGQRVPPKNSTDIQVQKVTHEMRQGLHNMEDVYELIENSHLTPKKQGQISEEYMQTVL
Chain of Ferritin light chain (Equus caballus) (P02791 2-175 limits assumed): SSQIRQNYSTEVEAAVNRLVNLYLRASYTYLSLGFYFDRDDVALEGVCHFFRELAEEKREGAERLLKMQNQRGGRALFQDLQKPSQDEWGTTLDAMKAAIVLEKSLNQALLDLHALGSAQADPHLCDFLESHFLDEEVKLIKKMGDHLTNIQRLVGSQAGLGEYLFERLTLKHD
Chain of Ubiquitin carboxyl-terminal hydrolase 2 (Homo sapiens) (O75604 whole entry, looked up): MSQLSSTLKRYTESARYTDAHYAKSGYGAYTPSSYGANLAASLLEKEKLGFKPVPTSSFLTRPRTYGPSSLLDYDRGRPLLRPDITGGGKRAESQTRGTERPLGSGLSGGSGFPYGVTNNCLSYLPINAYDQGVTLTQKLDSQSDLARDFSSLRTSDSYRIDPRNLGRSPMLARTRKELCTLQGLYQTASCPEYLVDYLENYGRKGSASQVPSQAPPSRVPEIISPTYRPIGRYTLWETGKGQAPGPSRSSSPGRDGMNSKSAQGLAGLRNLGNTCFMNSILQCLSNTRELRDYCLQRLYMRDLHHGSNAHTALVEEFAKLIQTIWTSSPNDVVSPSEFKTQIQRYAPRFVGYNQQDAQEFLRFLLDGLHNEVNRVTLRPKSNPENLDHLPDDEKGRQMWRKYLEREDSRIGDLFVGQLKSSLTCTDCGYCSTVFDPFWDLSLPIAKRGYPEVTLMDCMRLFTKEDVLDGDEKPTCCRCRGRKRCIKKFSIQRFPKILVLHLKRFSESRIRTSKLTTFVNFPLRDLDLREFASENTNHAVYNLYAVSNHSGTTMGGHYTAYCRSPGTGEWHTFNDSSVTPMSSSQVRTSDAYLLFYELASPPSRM
Chain of Chromobox protein homolog 1 (Homo sapiens) (P83916 whole entry, looked up): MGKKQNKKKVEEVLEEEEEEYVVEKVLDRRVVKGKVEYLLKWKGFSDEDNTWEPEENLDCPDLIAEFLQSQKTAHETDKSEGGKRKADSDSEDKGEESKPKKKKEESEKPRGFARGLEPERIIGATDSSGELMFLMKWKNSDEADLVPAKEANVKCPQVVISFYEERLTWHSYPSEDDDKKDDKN
Chain of Thyrotropin-releasing hormone receptor (Homo sapiens) (P34981 whole entry, looked up): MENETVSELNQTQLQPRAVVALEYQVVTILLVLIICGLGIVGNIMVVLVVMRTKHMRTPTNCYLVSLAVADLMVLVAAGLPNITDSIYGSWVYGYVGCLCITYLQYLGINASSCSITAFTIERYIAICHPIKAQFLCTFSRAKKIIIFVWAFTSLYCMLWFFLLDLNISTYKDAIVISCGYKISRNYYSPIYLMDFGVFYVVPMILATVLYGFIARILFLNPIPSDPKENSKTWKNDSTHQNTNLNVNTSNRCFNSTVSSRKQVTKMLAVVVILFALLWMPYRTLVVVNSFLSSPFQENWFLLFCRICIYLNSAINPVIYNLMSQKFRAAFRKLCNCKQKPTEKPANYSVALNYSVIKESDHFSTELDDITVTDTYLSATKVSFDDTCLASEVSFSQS
Chain of Transient receptor potential cation channel subfamily V member 1 (Homo sapiens) (Q8NER1 whole entry, looked up): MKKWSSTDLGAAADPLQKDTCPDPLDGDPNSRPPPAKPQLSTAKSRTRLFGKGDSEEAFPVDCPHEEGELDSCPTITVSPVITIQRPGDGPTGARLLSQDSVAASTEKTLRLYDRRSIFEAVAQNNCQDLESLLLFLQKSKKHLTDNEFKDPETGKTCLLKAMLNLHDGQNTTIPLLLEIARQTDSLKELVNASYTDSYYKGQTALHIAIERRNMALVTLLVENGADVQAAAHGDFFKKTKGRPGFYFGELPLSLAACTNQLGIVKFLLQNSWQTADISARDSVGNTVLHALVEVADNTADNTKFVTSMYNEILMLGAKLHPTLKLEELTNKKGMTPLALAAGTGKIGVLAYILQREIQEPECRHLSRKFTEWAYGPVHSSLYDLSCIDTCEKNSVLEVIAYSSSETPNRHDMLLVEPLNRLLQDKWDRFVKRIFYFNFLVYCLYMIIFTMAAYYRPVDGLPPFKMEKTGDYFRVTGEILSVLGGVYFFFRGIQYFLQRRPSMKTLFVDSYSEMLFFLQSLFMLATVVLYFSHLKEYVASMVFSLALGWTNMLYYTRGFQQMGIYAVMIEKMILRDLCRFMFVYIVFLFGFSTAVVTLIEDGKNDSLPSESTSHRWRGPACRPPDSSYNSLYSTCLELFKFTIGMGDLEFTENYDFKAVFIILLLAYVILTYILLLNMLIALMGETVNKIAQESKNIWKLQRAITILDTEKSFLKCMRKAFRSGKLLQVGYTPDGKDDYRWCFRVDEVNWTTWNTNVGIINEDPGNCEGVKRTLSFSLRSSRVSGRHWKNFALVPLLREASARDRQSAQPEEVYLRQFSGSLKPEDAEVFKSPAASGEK

Cc1cccc(/C=C/c2ccccc2)n1
outcome [1]: inactive
activity change, negative = inhibition ([2]; at 57.5 µM (top of the series)): 1.78% (inactive)
max response ([2]; measured here: cell count channel max response): 54.4%
max response ([2]; measured here: lipid channel max response): 55.9%
Potency [3]: inactive
Potency [4]: inactive
Potency [5]: inactive
Potency [6]: inactive
Potency [7]: inactive
Potency [8]: inactive
Potency [9]: inactive
Potency [10]: inactive
outcome [11]: inactive
outcome [12]: inactive
Potency [13]: inactive
Potency [14]: inactive
outcome [15]: inactive
outcome [16]: inactive
Potency [17]: inactive
Potency [18]: inactive
Potency [19]: inactive
Potency [20]: inactive
outcome [21]: inactive
outcome [22]: inactive
outcome [23]: inactive
outcome [24]: inactive
Potency [25]: inactive
Potency [26]: inactive
Potency [27]: inactive
outcome [28]: inactive
outcome [29]: inactive
outcome [30]: inactive
outcome [31]: inactive
outcome [32]: inactive
outcome [33]: inactive
Potency [34]: 4.11 µM (active)
activation [35]: -7% (inactive)
